Only a sample is shown.
aSyn 5UTR act: Activators working through SNCA 5'UTR binding (MLPCN); alpha-synuclein 5'UTR reporter, activators screen; activity score, % (tested at 7.5 µM), hits read low; 300,000 compounds, 7.1% hits; AID 1814; in the data active means activity score below about -60%
* marks the source's active call; other numbers are inactive results.

`CCOc1c(OC(C)=O)ccc(/C=C/c2ccc3cccc(OC)c3n2)c1[N+](=O)[O-]` gave aSyn 5UTR act -76*.
For COc1cccc(CNc2cccc3cccnc23)c1O the results were aSyn 5UTR act -88*.
CS(=O)(=O)Nc1ccccc1C(=O)N1CCN(c2ccccc2)CC1 was read as aSyn 5UTR act -73*.
Screening CCOC(=O)c1nnc2cc(-c3ccc(Br)cc3)nn2c1C returned aSyn 5UTR act -114*.
Screening COc1ccc(Oc2cnc3ccccc3n2)cc1 returned aSyn 5UTR act -65*.
Screening O=C(Nc1ccccc1)C(=O)Nc1ccc2c(c1)N(C(=O)C1CC1)CCC2 returned aSyn 5UTR act -121*.
`Cc1ccc(CN=c2c([N+](=O)[O-])nn(-c3ccc4c(c3)OCCO4)n2O)cc1` gave aSyn 5UTR act -132*.
Screening N#C/C(=C\c1cccs1)C(=O)NCC1CCCO1 (stereo not drawn) returned aSyn 5UTR act -66*.
`Clc1ccc2nc(-c3ccc(Cl)nc3)[nH]c2c1` gave aSyn 5UTR act -293*.
For CCC(C)n1ncn(-c2ccc(N3CCN(c4ccc(OCC5COC(Cn6cncn6)(c6ccc(Cl)cc6Cl)O5)cc4)CC3)cc2)c1=O (stereo not drawn) the results were aSyn 5UTR act 100.
Cc1cc(C(=O)COC(=O)c2ccc(O)cc2)c(C)n1Cc1ccco1 was read as aSyn 5UTR act -140*.
COCC(=O)Nc1c(C(=O)Nc2cccc(OC)c2)oc2ccccc12 was read as aSyn 5UTR act -218*.
Screening Cn1cc(/C=C2\SC(=O)N(c3ccc(O)cc3)C2=O)c2ccccc21 returned aSyn 5UTR act -86*.
`CCN(CC)CCCNc1ccc(-c2nnc(-c3ccc(OCC(C)C)cc3)o2)cn1` gave aSyn 5UTR act 121.
`O=C(c1cc2cc([N+](=O)[O-])ccc2s1)N1CCCCC1` gave aSyn 5UTR act -71*.
CC(=O)Cn1nnc2sc3c(c2c1=O)CCC(C(C)(C)C)C3 (stereo not drawn) was read as aSyn 5UTR act -113*.
Screening Cn1cccc1-c1nc2ccc(NC(=O)c3ccco3)cc2[nH]1 returned aSyn 5UTR act -132*.
`COC(=O)c1ccc2[nH]c(C(C)(C)O)c(C)c2c1` gave aSyn 5UTR act -94*.
CC(C)(C)c1cc(NC(=O)c2cccnc2)no1 was read as aSyn 5UTR act -102*.
CCOc1cc2nc(-c3ccc(OC)c(OC)c3)nc(NCCCN3CCOCC3)c2cc1OC was read as aSyn 5UTR act -65*.
For CCCOc1cccc(-c2cc(C(=O)NNC(=S)NCC)c3ccccc3n2)c1 the results were aSyn 5UTR act -114*.
For O=C(Nc1nc2cc3c(cc2s1)OCO3)C1CCCCC1 the results were aSyn 5UTR act -140*.
Screening O=C(Nc1ccccc1Cl)C1Cc2ccccc2O/C1=N\O (stereo not drawn) returned aSyn 5UTR act -88*.
For O=C(COc1ccc(Cl)cc1Cl)NC(=O)N1CCCCC1 the results were aSyn 5UTR act -121*.
CCOC(=O)c1cnn(-c2cc(C)c3ccccc3n2)c1N was read as aSyn 5UTR act -65*.
For Nc1nc(NC(=O)c2ccccc2)nn1-c1ccccc1 the results were aSyn 5UTR act -71*.
Screening Cc1c(-c2nc(-c3cccnc3)no2)cccc1[N+](=O)[O-] returned aSyn 5UTR act -81*.
For O=C(O)c1ccc(Cn2nnc3sc4c(c3c2=O)CCCC4)cc1 the results were aSyn 5UTR act -151*.
Screening Clc1ccc(N=NN2CCOCC2)cc1 returned aSyn 5UTR act -70*.
For CCC1=Nc2cc(C(=O)NCC3CCCO3)ccc2Sc2ccc(Cl)cc21 (stereo not drawn) the results were aSyn 5UTR act -74*.
Screening O=C(CNC(=O)c1ccccc1Br)N/N=C/c1cc(Br)ccc1O returned aSyn 5UTR act 70.
Screening CCn1c(/C=C/c2ccccc2)nc2ccccc21 returned aSyn 5UTR act -157*.
O=C(Nc1ccccc1O)c1ccc(C(=O)c2ccccc2)o1 was read as aSyn 5UTR act -96*.
Screening O=C1CN(c2ccccc2)C(=S)N1C(=O)c1ccc(Br)cc1 returned aSyn 5UTR act -150*.
For O=C(CSc1nnnn1-c1ccc(Cl)cc1)NC(=O)Nc1ccc2c(c1)OCCO2 the results were aSyn 5UTR act -184*.
Screening Cc1cc(C)c(NC(=O)NC(=O)c2cccc(F)c2)c(C)n1 returned aSyn 5UTR act -69*.
CN(C)CCCN(C(=O)c1ccc2c(c1)OCCO2)c1nc2cc3c(cc2s1)OCO3 was read as aSyn 5UTR act -92*.
For Cc1c(C(=O)NCc2ccc3c(c2)OCO3)oc2ccc(S(=O)(=O)N3CCCCCC3)cc12 the results were aSyn 5UTR act 60.
For Cc1ccc(-c2nnc(N(C)C(=O)c3cccnc3)s2)cc1 the results were aSyn 5UTR act -76*.
`Cc1nc(C(=O)Nc2ccccc2)sc1C(=O)Nc1ccccc1` gave aSyn 5UTR act -166*.
Screening O=C(Nc1ccc(O)cc1)c1ccc(NC(=O)c2cccs2)cc1 returned aSyn 5UTR act -70*.
Screening COc1cc(NC(=O)c2ccc(Cl)cc2)c(OC)cc1NC(=O)CN1CCCCC1 returned aSyn 5UTR act -68*.
Screening O=C(O)C1CCC(c2ccc(-c3ccccc3)cc2)CC1 (stereo not drawn) returned aSyn 5UTR act -84*.
COc1cc(-c2nnn(CC(=O)NC3CCS(=O)(=O)C3)n2)ccc1OCc1ccccc1 (stereo not drawn) was read as aSyn 5UTR act -126*.
Cc1ccc(-c2ccc(NC(=O)C3C4C=CC(C4)C3C(=O)O)cc2)o1 (stereo not drawn) was read as aSyn 5UTR act -181*.
COc1cccc(N(C(=O)CCl)C(C(=O)NCCc2ccccc2)c2cccs2)c1 (stereo not drawn) was read as aSyn 5UTR act -112*.
For O=C(O)CSc1nc2sc3c(c2c(=O)n1Cc1ccccc1)CCCCC3 the results were aSyn 5UTR act -230*.
`Cn1cccc1-c1nc2ccc([N+](=O)[O-])cc2[nH]1` gave aSyn 5UTR act -175*.
CC(=O)Nc1ccc(/C=C2\CCc3ccccc3C2=O)cc1 was read as aSyn 5UTR act -118*.
For CCCCc1c(C)nc2cc(-c3ccco3)[nH]n2c1=O the results were aSyn 5UTR act -68*.
`CCOC(=O)c1cnc(-c2ccccc2)nc1N` gave aSyn 5UTR act -148*.
`COCCNc1nnc(SC(C)C(=O)Nc2ccc(-c3nc4ccc(C)cc4s3)cc2)s1` (stereo not drawn) gave aSyn 5UTR act -79*.
`O=C(c1cc(COc2c(F)cccc2F)on1)N1CCCCCC1` gave aSyn 5UTR act -99*.
`Cc1c(N)ccc(-n2nc3ccccc3n2)c1C` gave aSyn 5UTR act -65*.
`CCCOc1ccc(C(=O)Nc2ccc3c(c2)OCO3)cc1` gave aSyn 5UTR act -95*.
For CCn1c(COc2ccc(C)cc2)nc2ccccc21 the results were aSyn 5UTR act -126*.
CCc1ccc(-c2ccc(C(=O)C(F)(F)F)[nH]2)cc1 was read as aSyn 5UTR act -80*.
For Cc1ccc(NC(=S)NC(=O)c2ccc(Br)o2)c(C)c1 the results were aSyn 5UTR act -181*.
CCc1ccc(Oc2coc3cc(OCC(=O)Nc4cc(C)ccc4C)ccc3c2=O)cc1 was read as aSyn 5UTR act 60.
Screening O=C(/C=C/c1c(F)cccc1Cl)N1CCc2ccccc2C1 returned aSyn 5UTR act -85*.
For CCn1c2ccccc2c2cc(NC(=O)CSc3nnc(-c4ccccc4)o3)ccc21 the results were aSyn 5UTR act -155*.
Screening Cc1cc(N2CCCC2)ccc1/C=C1\NC(=S)N(C)C1=O returned aSyn 5UTR act -261*.
CCOC(=O)c1sc2ccccc2c1NC(=O)c1coc2ccccc2c1=O was read as aSyn 5UTR act -74*.
`CC(=O)c1cccc(NC(=S)NC(=O)c2ccc(C)cc2Cl)c1` gave aSyn 5UTR act -70*.
`COc1ccc(C)c2sc(N(CCCN(C)C)C(=O)c3ccc(S(=O)(=O)N4CCc5ccccc5C4)cc3)nc12` gave aSyn 5UTR act 91.
